Reference: PubChem BioAssay (Tox21)
Several values for one entry are separate records, joined by “and”; a condition that tells them apart may be missing. Equal values may be shown once. Activity calls are given as the source filed them. Calls come from the whole dose curve.

Assay: qHTS assay to identify small molecule agonists of the estrogen related receptor (ERR) signaling pathway from Tox21 library (AID 1224849); note: nearly all actives have a fitted effect of over 15% in size
Conditions: ERR reporter cell line, ONE-Glo luciferase, 18 h; at 92.4 µM (top of the series) unless noted
Source text: National Center for Advancing Translational Sciences [NCATS]
NIH Chemical Genomics Center [NCGC]
U.S. Environmental Protection Agency [EPA]
National Institutes of Environmental Health Sciences [NIEHS]
National Toxicology Program [NTP]
Estrogen related receptors (ERRs), the first orphan nuclear receptors discovered, play an important role in the control of cellular energy metabolism. ERRs are required for high-energy production in response to the environmental challenges. ERR-alpha was also identified as an adverse marker for breast cancer progression; ERR-alpha-positive tumors have a poor prognosis. To screen and to identify environmental compounds that perturb the ERR signaling pathways could provide valuable information for potential therapeutic or preventive measures in the treatment of metabolic disease. For identifying ERR agonists, ERR cell line (provided by NTP) has been used to screen Tox21 10K library.
The ERR cells were dispensed at 2,000 cells/5 ul/well in 1536-well white plates using a Multidrop dispenser. After the assay plates were incubated at a 37 C/5% CO2 incubator for 6 hours, 23 nL of compounds dissolved in DMSO, positive and negative controls or DMSO only was transferred to the assay plate by a pin tool. The plates were incubated at 37 C for 18 hours. 4 ul/well of One-Glo reagent was added into the assay plates using a Flying Reagent Dispenser. After 30-minute incubation at room temperature, the luminescence intensity in the plates was measured using a ViewLux plate reader.
% is set by controls: 0 for no effect and ±100 for the full control effect.

| SMILES | activity change, positive = activation |
| --- | --- |
| O=C1OC(=O)C2CCCCC12 (stereo not given) | -1.02% (inactive) |
| NC(=O)c1ccc([N+](=O)[O-])cc1 | -5.69% (inactive) |
| N[C@@H](C(=O)N[C@@H]1C(=O)N2C(C(=O)O)=C(Cl)CS[C@H]12)c1ccccc1 | 4.35% [at 8.39 µM] (inactive) |
| O=S(O)CO | 4.77% (inactive) |
| N=C(N)c1ccc2cc(OC(=O)c3ccc(N=C(N)N)cc3)ccc2c1 | 0.274% [at 42.5 µM] (inactive) |
| Cc1cccn2c(=O)c(-c3nnn[nH]3)cnc12 | 4.72% [at 19 µM] (inactive) |
| CC1=CC(C)C(C=O)CC1 (stereo not given) | 0.053% (inactive) |
| CCOC(=O)c1ccc(C)cc1 | 4.47% (inactive) |
| Cc1cc2c(cc1S(N)(=O)=O)S(=O)(=O)CCC2 | 2.29% [at 42.5 µM] (inactive) |
| CS(=O)(=O)O | 3.34% (inactive) |
| Cc1c(O)cccc1O | 2.02% (inactive) |
| CC(=O)OC/C=C(\C)CC/C=C(\C)CCC=C(C)C | 1.18% (inactive) and 2.19% (inactive) |
| CCCCCCCCCCCCN(CCCCCCCCCCCC)CCCCCCCCCCCC | 5.6% (inactive) |
| C=COCC1CCC(CO)CC1 (stereo not given) | 2.36% (inactive) |
| Cc1c(NC(C)C)c(=O)n(-c2ccccc2)n1C | 0.236% [at 42.5 µM] (inactive) |
| FC(F)OC(Cl)C(F)(F)F (stereo not given) | 8.92% (inactive) |
| CN1CCCC1 | 4.55% (inactive) |
| COC(=O)NN | -24.9% (inactive) |
| C=C(C)CS(=O)(=O)O | 0.527% (inactive) |
| CC(C)(c1ccc(O)cc1)c1ccc(O)cc1 | -29.8% (inactive) and -30.2% (inactive) |

| SMILES | activity change, positive = activation |
| --- | --- |
| CC/C=C\CC/C=C/C(OCC)OCC | 2.27% (inactive) |
| C1OCOCO1 | 6.76% (inactive) |
| C[N+](C)(C)CC(O)CC(=O)[O-] (stereo not given) | 3.63% [at 42.5 µM] (inactive) |
| CC/C=C\CC/C=C/CO | 5.28% (inactive) |
| CCCCNC(=O)NCCCC | 12.5% (inactive) |
| Cc1ccc(C#N)cc1 | 1.46% (inactive) |
| CCCCCCCCCCCCCCCCC | -0.135% (inactive) |
| C=CCCCCCCCCC=O | -2.86% (inactive) |
| CC(C)(C)c1nnc(NS(=O)(=O)c2ccccc2)s1 | -14.8% [at 42.5 µM] (inactive) |
| CCCCCOC(=O)CCCCC | 0.374% (inactive) |
| CCOc1ccc(C(=O)OCCN(CC)CC)cc1 | 1.57% [at 42.5 µM] (inactive) |
| CC(=O)Nc1c(I)cc(I)c(C(=O)O)c1I | 7.03% [at 42.5 µM] (inactive) |
| CN1CCN(c2cc3c(cc2F)c(=O)c(C(=O)O)cn3-c2ccc(F)cc2)CC1 | -10.8% [at 42.5 µM] (inactive) |
| C[C@H]1C[C@@H](O)CC(C)(C)C1 | 0.742% (inactive) |
| CCC=O | 0.85% (inactive) |
| CC(=O)OCC(=O)[C@@]1(O)CCC2C3CCC4=CC(=O)CC[C@]4(C)C3[C@@H](O)C[C@@]21C (stereo not given in full) | -12.1% [at 42.5 µM] (inactive) |
| CCn1ccnc1CC1COc2ccccc2O1 (stereo not given) | 8.29% [at 42.5 µM] (inactive) |
| CC/C=C\CCOC(C)=O | 8.11% (inactive) |
| C[C@@H]1CCN(C(=O)[C@H](CCCN=C(N)N)NS(=O)(=O)c2cccc3c2NC[C@H](C)C3)[C@@H](C(=O)O)C1 | 6.26% [at 42.5 µM] (inactive) |
| C=CCS(=O)(=O)O | 4.55% (inactive) |
